For 82 compounds, activation factor and activity change, negative = activation results are on record in PubChem BioAssay AID434970 (Sanford-Burnham Center for Chemical Genomics, 2010).

Hit rate of the full screen: of about 11,000 compounds, about 310 (2.8%) were called active. No stated cut-off is given here; in the data, active means activity change below about -85%; inactive means the rest. The sample as a whole holds a higher share of actives than the screen did.

This assay has as its system intestinal alkaline phosphatase [Mus musculus]. Briefly: activators of mouse IAP, confirmation, biochemical, luminescence, single concentration (AID 434970). The note with it: purified mouse IAP, CDP-Star luminescence, 30 min, at 10 µM; activation factor: measured here: IAP activation factor, stronger effect = higher value; activity change, negative = activation: stronger effect = lower value.
`COc1ccccc1CNC(=O)Cn1cccc1`: the activation factor was determined as 0.944 and the activity change, negative = activation was 5.65% (inactive).
With `O=C(NCc1ccccn1)NC12CC3CC(CC(C3)C1)C2`, the activation factor was 1.06 and the activity change, negative = activation is -6.25% (inactive).
The like results for `COc1ccc(S(=O)(=O)NCCc2ccc(F)cc2)cc1` were, in that order, 0.961 and 3.9% (inactive).
The like results for `CCN(CC)S(=O)(=O)c1ccc(Cl)c(C(=O)Oc2cccnc2)c1` were, in that order, 0.919 and 8.05% (inactive).
The like results for `Cc1cccc(NC(=O)Nc2ccc3c(c2)CCC3)c1` were, in that order, 1.41 and -41.4% (inactive).
On to `CCOC(=O)c1ccc(NC(=O)NC2CCN(CC(=O)NCc3ccc4c(c3)OCO4)CC2)cc1`, for which the activation factor was determined as 1.61 and the activity change, negative = activation was -60.6% (inactive).
The corresponding values for `COc1cc(NC(=O)c2ccc(F)cc2)c(OC)cc1Cl` are 0.929 and 7.05% (inactive).
The corresponding values for `COCCCNC(=O)CCSc1ccc(Cl)cc1` are 0.897 and 10.3% (inactive).
Take `CN(C)CCCNC(=O)C[C@H]1C[C@H](C(=O)N2CCCCC2)[C@@]2(CCc3ccccc3)c3[nH]c4cc(-c5ccco5)ccc4c3CCN2C1=O`: the activation factor is 1.28 and the activity change, negative = activation is -28.4% (inactive).
The corresponding values for `CC(=O)c1ccc(NC(=O)N2CCN(c3cccc(Cl)c3)CC2)cc1` are 1.08 and -7.6% (inactive).
Turning to `O=C(Nc1ccccc1Cl)C1CCN(Cc2cnn(-c3ccccc3)c2-n2cccc2)CC1`, the activation factor came out at 1.02 and the activity change, negative = activation is -1.6% (inactive).
The corresponding values for `Cc1ccc(CNC(=O)Nc2ccc3c(c2)N(C)C(=O)CS3)cc1` are 1.78 and -78% (inactive).
With `Cc1noc(C)c1COC(=O)C1COc2ccccc2O1` (centres undefined), the activation factor is 1.08 and the activity change, negative = activation is -8.15% (inactive).
The like results for `O=c1ccc(NS(=O)(=O)c2ccc(Cl)cc2)cn1Cc1ccc(Cl)c(Cl)c1` were, in that order, 0.948 and 5.2% (inactive).
The like results for `COc1ccc(CC(NC(C)=O)C(=O)NC2CCN(C(=O)c3cnccn3)CC2)cc1` (centres undefined) were, in that order, 0.93 and 7% (inactive).
The like results for `Cc1oc(-c2cccs2)nc1CSCC(=O)NC1CC1` were, in that order, 0.893 and 10.8% (inactive).
With `COc1cc(-c2nnc3sc(Cc4ccccc4)nn23)cc(OC)c1OC`, the activation factor was 0.942 and the activity change, negative = activation is 5.85% (inactive).
For the compound `O=C(C[C@H]1C[C@H](C(=O)N2CCCCC2)[C@@]2(CCc3ccccc3)c3[nH]c4cc(-c5ccco5)ccc4c3CCN2C1=O)NCc1ccco1`, the activation factor came to 1.16 and the activity change, negative = activation was -16.1% (inactive).
The like results for `O=C(NCC1CCN(Cc2ccccc2Cl)CC1)Nc1cccc(Cl)c1` were, in that order, 1.77 and -77.5% (inactive).
As for `CC(C)c1ccc(NC(=O)C2CC(=O)Nc3nc4ccccc4n32)cc1` (centres undefined), the activation factor is 2.38 and the activity change, negative = activation was -138% (active).
The like results for `Cc1ccc(CNC(=O)C2(NC(=O)Nc3ccc(C)cc3)CCCCC2)cc1` were, in that order, 2.98 and -198% (active).
The like results for `CCn1c(CC(=O)Nc2ccc(C)cc2)nnc1SCC(=O)NCc1ccccc1` were, in that order, 1 and -0.4% (inactive).
Turning to `CCC(C)OC(=O)C1=C(C)NC2=C(C(=O)C(C(=O)OC)C(C)C2)C1c1ccc(N(C)C)cc1` (centres undefined), the activation factor was 1.06 and the activity change, negative = activation was -6.35% (inactive).
Consider `O=C(CCc1nc2ccccc2c(=O)[nH]1)NC1CCN(Cc2ccccc2)CC1`, for which the activation factor was determined as 0.905 and the activity change, negative = activation was 9.55% (inactive).
The corresponding values for `Fc1cccc(NC(=S)NCc2ccc(Cl)cc2)c1` are 1.31 and -30.9% (inactive).
In the case of `C#CCOCCOCCOCCNc1nc(N2CCN(C(=O)CCCCCCCCCCNC(=O)[C@H]([C@@H](C)CC)n3cc(CCCCN=C(N)N)nn3)CC2)nc(N2CCN(C(=O)CCCCCCCCCCNC(=O)[C@H]([C@@H](C)CC)n3cc(CCCCN=C(N)N)nn3)CC2)n1`, the activation factor turned out to be 22.7 and the activity change, negative = activation was -2170% (active).
Regarding `O=C(Nc1cc(Cl)cc(Cl)c1)C1CCC(=O)N1Cc1ccccc1Cl` (centres undefined), the activation factor stood at 1.71 and the activity change, negative = activation is -70.5% (inactive).
For `CNC[C@H]1Oc2ccc(NC(=O)Nc3ccc4c(c3)OCO4)cc2C(=O)N([C@H](C)CO)C[C@@H]1C`, the activation factor was 1.48 and the activity change, negative = activation was -47.9% (inactive).
The corresponding values for `CCN(CC(=O)NCc1ccc(F)cc1)Cc1nc2ccccc2c(=O)[nH]1` are 1.14 and -14.2% (inactive).
The corresponding values for `CC1CCCN(C(C(=O)Nc2ccc(C(C)C)cc2)c2ccc3c(c2)OCO3)C1` (centres undefined) are 1.73 and -73.3% (inactive).
The like results for `Cc1c(Cl)cccc1NC(=S)NCCC(C)C` were, in that order, 1.19 and -19.2% (inactive).
For the compound `CCOCCCNC(=O)C(C)NS(=O)(=O)c1ccc(C)cc1` (centres undefined), the activation factor was 0.903 and the activity change, negative = activation was 9.65% (inactive).
On to `Cc1ccccc1NC(=O)NCCCN1CCN(c2ccccc2)CC1`, for which the activation factor stood at 1.27 and the activity change, negative = activation was -27.2% (inactive).
The corresponding values for `COc1ccc(/C=N/NC(=O)c2cc(-c3ccccc3OC)nc3ccccc23)cc1COC(C)=O` are 0.929 and 7.05% (inactive).
The corresponding values for `Cc1ccc(S(=O)(=O)N2CCC(C(=O)Nc3ccc(S(=O)(=O)N4CCCC4)cc3)CC2)cc1C` are 2.22 and -122% (active).
The corresponding values for `O=C(CCS(=O)(=O)c1cccc2nonc12)Nc1cccc2c1CCCC2` are 0.972 and 2.85% (inactive).
`Cc1ccc(NC(=S)NCc2ccccc2)cc1S(=O)(=O)N1CCCCC1`: the activation factor was found to be 2.87 and the activity change, negative = activation was -187% (active).
In the case of `CCCCNS(=O)(=O)CCNCCc1ccccc1`, the activation factor worked out at 1.1 and the activity change, negative = activation is -10.1% (inactive).
On to `O=C(Nc1cc(Cl)cc(Cl)c1)c1cnn2cccnc12`, for which the activation factor was determined as 0.974 and the activity change, negative = activation was 2.55% (inactive).
The corresponding values for `CCc1ccccc1NC(=S)NC1CC2CCCC(C1)N2Cc1cccs1` (centres undefined) are 1.01 and -0.9% (inactive).
The corresponding values for `COc1ccc(C2CC(c3ccccc3F)=NN2c2ccc(S(N)(=O)=O)cc2)cc1` (centres undefined) are 2.13 and -113% (active).
`CC[C@]12c3[nH]c4cc(CCC(=O)N(C)C)ccc4c3CCN1C(=O)[C@@H](CC(=O)NCC13CC4CC(CC(C4)C1)C3)C[C@@H]2C(=O)N1CCN(C(=O)C2CC2)CC1`: the activation factor was determined as 1.15 and the activity change, negative = activation is -14.6% (inactive).
The corresponding values for `C=CCN(C(=O)CNC(=O)c1ccco1)C(C(=O)NC1CCCCC1)c1ccc(F)cc1` (centres undefined) are 1.05 and -5.3% (inactive).
The like results for `CC(NC(=O)Nc1ccc(Cl)c(Cl)c1)C(c1ccccc1)N1CCOCC1` (centres undefined) were, in that order, 3.21 and -221% (active).
Regarding `COc1ccc(CN2CC[C@H]3C=CC[C@@H](C(=O)Nc4ccc(Cl)c(C(F)(F)F)c4)[C@H]3C2=O)cc1OC`, the activation factor came out at 2.85 and the activity change, negative = activation is -185% (active).
`COc1ccccc1[C@H]1C(c2ccccc2)=NN(c2ccccc2)[C@@H]1CO`: the activation factor was 1.99 and the activity change, negative = activation was -99.2% (active).
The like results for `CC(C)Oc1ccc(/C=N/NC(=O)C(CSCc2ccccc2)NC(=O)c2ccc([N+](=O)[O-])cc2)cc1` (centres undefined) were, in that order, 0.941 and 5.95% (inactive).
Consider `COc1ccc(NC(=S)Nc2cccc(S(=O)(=O)N3CCCCC3)c2)cc1`, for which the activation factor stood at 1.01 and the activity change, negative = activation was -1.4% (inactive).
Consider `NC(=O)C1CCN(c2ncnc3c(-c4ccccc4)nsc23)CC1`, for which the activation factor is 0.947 and the activity change, negative = activation was 5.35% (inactive).
The like results for `CC(=O)c1sc(Nc2nc(C)cc(C)n2)nc1C` were, in that order, 0.928 and 7.2% (inactive).
The like results for `Cc1cc(NC(=O)CCC(=O)N(Cc2ccco2)C(C)(C)C(=O)NC2CCCCC2)no1` were, in that order, 1.05 and -5.25% (inactive).
As to `CCOc1ccccc1NC(=O)CN1CCC(NC(=O)Nc2ccccc2)CC1`, the activation factor was 2.99 and the activity change, negative = activation was -199% (active).
The like results for `CCOC(=O)c1c(C)[nH]c(C)c1C(=O)CSc1nnc(-c2ccco2)n1Cc1ccccc1` were, in that order, 1.03 and -3.25% (inactive).
Regarding `COc1cccc(NC(=O)Nc2ccc3c(c2)CCC3)c1`, the activation factor turned out to be 2.9 and the activity change, negative = activation is -190% (active).
The like results for `FC(F)Oc1ccc(NC(=S)NC2CCCCCCC2)cc1` were, in that order, 1.38 and -38% (inactive).
Consider `CCSc1nnc(NC(=O)CCNS(=O)(=O)c2cc(Br)cnc2N)s1`, for which the activation factor worked out at 0.825 and the activity change, negative = activation is 17.4% (inactive).
The corresponding values for `O=C(CN1CCN(Cc2ccc(Cl)cc2)CC1)N/N=C/c1ccncc1` are 0.975 and 2.5% (inactive).
The like results for `CC1CCCCC1NC(=S)Nc1ccc(SC(F)F)cc1` (centres undefined) were, in that order, 1.52 and -51.8% (inactive).
The corresponding values for `CCC(C(=O)NCCC(C)C)n1ccc2cc(S(=O)(=O)N3CCCCC3)ccc21` (centres undefined) are 2.59 and -159% (active).
As for `CCOc1ccc(-c2nnc(-c3cccnc3)o2)cc1OCC`, the activation factor worked out at 0.916 and the activity change, negative = activation is 8.35% (inactive).
With `Fc1cc(NC(=S)NCc2ccc(CNC(=S)Nc3ccc(Cl)c(F)c3)cc2)ccc1Cl`, the activation factor came out at 1.44 and the activity change, negative = activation is -44.1% (inactive).
As to `Cc1ccc(NC(=S)NC(NC(=O)c2ccccc2C)C(Cl)(Cl)Cl)c(C)c1` (centres undefined), the activation factor was found to be 3.11 and the activity change, negative = activation is -211% (active).
The like results for `N#C/C(=C1/CCCCCN1)c1nc2ccccc2[nH]1` were, in that order, 1.08 and -7.65% (inactive).
As for `O=C(Nc1ccc(F)cc1)Nc1cc(OCC(F)(F)F)cc(OCC(F)(F)F)c1`, the activation factor stood at 2.11 and the activity change, negative = activation was -111% (active).
The like results for `Cn1c(C(=O)NCc2ccccc2)cc2oc3ccccc3c21` were, in that order, 1.14 and -14.4% (inactive).
The like results for `COc1cccc(NC(=O)NC2CCN(Cc3nnnn3Cc3ccc4c(c3)OCO4)CC2)c1` were, in that order, 1.58 and -58.1% (inactive).
The like results for `C#CCOCCOCCOCCNc1nc(N2CCN(C(=O)CCCCCCCCCCNC(=O)[C@@H](CCSC)n3cc(CCO)nn3)CC2)nc(N2CCN(C(=O)CCCCCCCCCCNC(=O)[C@H](CCCN=C(N)N)n3cc(C[C@@H](C)CC)nn3)CC2)n1` were, in that order, 8.61 and -761% (active).
`Cc1nnc(SCCC(C)C)[nH]c1=O`: the activation factor came to 1.13 and the activity change, negative = activation was -12.6% (inactive).
`N#Cc1nc(-c2ccc(Cl)cc2)oc1NCc1ccco1`: the activation factor came to 0.952 and the activity change, negative = activation was 4.8% (inactive).
The like results for `O=C(NNc1cccc(Cl)n1)Nc1ccccc1` were, in that order, 0.964 and 3.55% (inactive).
The corresponding values for `Cc1cc(C)nc(SCc2nnc(SCC(=O)Nc3ccccc3C)n2Cc2ccco2)n1` are 0.974 and 2.65% (inactive).
The corresponding values for `CCOC(=O)N1CCN(C(=O)c2ccc3c(=O)n(CCC4=CCCCC4)c(=O)[nH]c3c2)CC1` are 0.936 and 6.4% (inactive).
In the case of `C=CCn1cc(CN2CCC(C(=O)Nc3cccc(-c4cccc(F)c4)c3)CC2)c(C)n1`, the activation factor amounted to 2.94 and the activity change, negative = activation was -194% (active).
For `Cc1ccccc1NC1=C(Cl)C(=O)OC1OC(C)C` (centres undefined), the activation factor came out at 0.976 and the activity change, negative = activation is 2.45% (inactive).
Take `COc1ccccc1NS(=O)(=O)c1cc(NC(=O)Nc2cccc(C)c2)ccc1N1CCCCC1`: the activation factor stood at 3.78 and the activity change, negative = activation is -278% (active).
The corresponding values for `Cc1c(Cl)cccc1NC(=O)CCN1CCCCCC1` are 0.984 and 1.6% (inactive).
The corresponding values for `Cc1ccc(Nc2nc(CSc3nnnn3C)cs2)cc1` are 0.806 and 19.4% (inactive).
The corresponding values for `CCOC(=O)CSc1nc(-c2ccc(OC)cc2)ns1` are 1 and 0.05% (inactive).
In the case of `Cc1ccc(SCc2nc3ccccc3n2CC(=O)Nc2ccccc2)cc1`, the activation factor was found to be 1.56 and the activity change, negative = activation is -56% (inactive).
The corresponding values for `COCCn1c(SCC(=O)Nc2nc3ccccc3s2)nnc1-c1ccoc1C` are 0.944 and 5.6% (inactive).
The corresponding values for `CC[C@]12c3[nH]c4cc(-c5ccco5)ccc4c3CCN1C(=O)[C@@H](CC(=O)NCc1ccco1)C[C@@H]2C(=O)N1CCN(C(=O)C2CC2)CC1` are 1.23 and -22.7% (inactive).
Take `Cc1ccc(NC(=O)NCC2CCN(Cc3cccc(Cl)c3)CC2)cc1Cl`: the activation factor was 1.87 and the activity change, negative = activation was -87.3% (active).
